Inconclusive results are not listed. Values without a mark were called inactive. Active and inactive are the calls of the source. Calls come from the whole dose curve; as a rule, active = well fitted inhibition curve with a large enough effect; inconclusive = small, poorly fitted or top-dose-only effect; inactive = no such curve, though single readings can be large or run the other way.
What follows are compounds tested against Cytochrome P450 3A4 (Homo sapiens) (UniProt P08684) (assay: qHTS Assay for Inhibitors and Substrates of Cytochrome P450 3A4 (AID 884; note: nearly all actives have a fitted effect of over 50% in size)). Details: recombinant CYP3A4, Luciferin-PPXE luminescence; series mostly up to 57.1 µM; activity change, negative = inhibition: at the top concentration.
Sequence of Cytochrome P450 3A4 (Homo sapiens) (P08684 whole entry, looked up): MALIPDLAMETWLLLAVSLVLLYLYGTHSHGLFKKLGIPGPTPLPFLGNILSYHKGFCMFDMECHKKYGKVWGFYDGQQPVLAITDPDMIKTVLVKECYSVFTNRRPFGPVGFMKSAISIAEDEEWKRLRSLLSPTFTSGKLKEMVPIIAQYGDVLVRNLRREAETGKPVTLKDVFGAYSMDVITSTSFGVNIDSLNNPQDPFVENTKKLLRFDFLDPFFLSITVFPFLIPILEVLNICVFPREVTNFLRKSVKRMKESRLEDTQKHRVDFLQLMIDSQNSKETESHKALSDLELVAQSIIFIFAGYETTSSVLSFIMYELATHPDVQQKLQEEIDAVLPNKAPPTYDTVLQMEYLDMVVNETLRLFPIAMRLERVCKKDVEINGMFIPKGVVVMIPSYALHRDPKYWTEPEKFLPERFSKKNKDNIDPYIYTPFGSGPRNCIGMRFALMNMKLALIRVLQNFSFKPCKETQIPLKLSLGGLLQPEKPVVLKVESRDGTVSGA
Method in brief: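 20 nM human CYP3A4 with 25 uM Luciferin-PPXE (at KM) in 200 mM KPO4, preincubated 10 min with compound; NADPH regeneration started a 60 min RT reaction. Luciferin detected by luminescence, normalized to 57 uM ketoconazole as full inhibition.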
% is set by controls: 0 for no effect and ±100 for the full control effect; potency is the fitted concentration of half-maximal effect.

SMILES	Potency	activity change, negative = inhibition
O=C(O)COc1ccc(Cl)cc1Cl	inactive	
CC(=O)OC1CC2C(C)(C)C(=O)C=C[C@]2(C)C2CC[C@]3(C)C(=CC(=O)OC3c3ccoc3)[C@]12C (some centres not stated)	15.8 µM (active)	
COc1cc2c(cc1O)CC1c3c(cc(O)c(OC)c3-2)CCN1C (configuration not stated)	25.1 µM (active)	
ClC1=C(Cl)C2(Cl)C3C4C=CC(C4)C3C1(Cl)C2(Cl)Cl (configuration not stated)	3.16 µM (active)	
c1ccc(N=Nc2ccccc2)cc1	inactive	
CCOCN(C(=O)CCl)c1c(C)cccc1CC		69%
CNC(=O)O/N=C/C(C)(C)SC		-2.98%
COc1cc2c(cc1-c1cc3cc4ccoc4cc3oc1=O)OCO2	0.398 µM (active)	
ClC1=C(Cl)C2(Cl)C3C(Cl)C=CC3C1(Cl)C2(Cl)Cl (configuration not stated)	10 µM (active)	
CCc1cccc(CC)c1N(COC)C(=O)CCl		-4.95%
N#Cc1ccc(CN2CCC3(CC2)CCN(C(=O)Oc2ccccc2)CC3)cc1		134%
COP(=S)(OC)Oc1ccc([N+](=O)[O-])cc1	3.98 µM (active)	
